Experimental data reported in PubChem BioAssay (NCI).
The panel holds about 83,000 compounds, 20% with a hit somewhere; the sample as a whole holds those more often.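 48-hour exposure, single concentration, 96-well plates; percent growth endpoint where 0 means no net growth. Active: below 10.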 The source made the active and inactive calls.

Legend:
Experiment in all cases: NCI-60 one-dose screen, 48 h (100 = growth as untreated, 0 = no growth, -100 = all killed)
Settings in all cases: 10 µM unless noted
[1] = system: NCI-H23 lung
[2] = system: NCI-H226 lung
[3] = system: NCI-H322M lung
[4] = system: HOP-62 NSCLC
[5] = system: NCI-H460 lung
[6] = system: HOP-92 NSCLC
[7] = system: NCI-H522 lung
[8] = system: A549/ATCC NSCLC
[9] = system: 786-0 renal
[10] = system: COLO 205 colon
[11] = system: DU-145 prostate
[12] = system: K-562 leukemia
[13] = system: MALME-3M melanoma
[14] = system: MDA-MB-231 breast
[15] = system: RXF 393 renal
[16] = system: SF-268 CNS
[17] = system: SF-295 CNS
[18] = system: SF-539 CNS
[19] = system: UACC-257 melanoma
[20] = system: M14 melanoma

Measured: growth

CCN1CCN(CC(=O)Nc2nc3ccc(NCc4ccc(Cl)cc4)cc3s2)CC1
inactive: [1] 69.2% | [2] 60% | [3] 79.4% | [4] 77.6% | [5] 54.7% | [6] 31.6% | [7] 86.3% | [8] 61.5% | [9] 73% | [10] 23.8% | [11] 89.6% | [14] 51.9% | [15] 51.2% | [16] 71% | [17] 81.6% | [18] 64.3%
active: [12] 2.71% | [13] 0.984% | [19] 7.11% | [20] -76.6%

COc1ccc2c(c1)c(-c1noc(-c3cn(C)c4ncc(F)cc34)n1)cn2C
inactive: [1] 75.4% | [2] 108% | [3] 57% | [4] 55.7% | [5] 18.5% | [6] 69.9% | [7] 79% | [8] 21.5% | [9] 50.8% | [10] 88.3% | [11] 82.4% | [12] 84.7% | [13] 77.5% | [14] 62.2% | [15] 73.7% | [16] 79.7% | [17] 62.6% | [18] 84.6% | [19] 94.4% | [20] 91.9%

COc1cc(OC)cc(C(=O)Nc2cc(-c3cccnc3)nc(NCCCN3CCOCC3)n2)c1
inactive: [1] 91.7% | [2] 85.7% | [3] 90.9% | [4] 87.8% | [5] 95.3% | [6] 67.7% | [7] 92% | [8] 92.6% | [9] 84% | [10] 94.3% | [11] 104% | [12] 74.1% | [13] 110% | [14] 79.6% | [15] 93.9% | [16] 94.1% | [17] 101% | [18] 91.1% | [19] 88.6% | [20] 104%

COc1cc(NCc2ccccc2O)c2ncccc2c1
inactive: [1] 97.7% | [2] 104% | [3] 90.7% | [4] 83.5% | [5] 97.3% | [6] 81.1% | [7] 88.3% | [8] 110% | [9] 69.5% | [10] 96.9% | [11] 112% | [12] 97.3% | [13] 92.9% | [14] 91.3% | [15] 100% | [16] 110% | [17] 129% | [18] 86% | [19] 109% | [20] 94.4%

C=C1C(=O)O[C@H]2[C@H]1CC/C(COC(=O)NCc1ccc(Cn3c(=O)sn(-c4ccc(Cl)cc4)c3=O)cc1)=C\CC[C@@]1(C)O[C@@H]21
inactive: [1] 94.9% | [2] 87.4% | [3] 104% | [4] 106% | [5] 101% | [6] 45.5% | [8] 95.9% | [9] 70.8% | [10] 24% | [11] 18.1% | [13] 65.2% | [14] 54.7% | [15] 62% | [16] 83.7% | [17] 99.5% | [18] 90.8% | [19] 72.9% | [20] 59.2%
active: [7] -8.38% | [12] 6.2%

CC[C@]1(O)CC2CN(CCc3c([nH]c4ccccc34)[C@@](C(=O)OC)(c3cc4c(cc3OC)N(C=O)[C@H]3[C@@](O)(C(=O)OC)[C@H](OC(C)=O)[C@]5(CC)C=CCN6CC[C@]43[C@@H]65)C2)C1 (stereo not given in full)
active: [2] 2.28% | [5] 3.19% | [7] -21.5% | [10] -61.1% | [11] -46.8% | [14] -31.3% | [16] 3.28% | [17] 6.3% | [18] 5.55% | [20] 4.87%
inactive: [1] 21.5% | [3] 59.8% | [4] 16.9% | [6] 25.4% | [8] 16.7% | [9] 16.8% | [12] 14.7% | [13] 54.7% | [15] 65.2% | [19] 53.8%

Cc1ccc(S(=O)(=O)N/N=C2\CC3CCC2(C)C3(C)C)cc1 (stereo not given)
inactive: [1] 237% | [2] 96.9% | [3] 116% | [4] 103% | [5] 108% | [6] 95.6% | [7] 63.1% | [8] 81.8% | [9] 103% | [10] 113% | [11] 105% | [12] 120% | [13] 103% | [14] 89% | [15] 89.4% | [16] 116% | [17] 94% | [18] 102% | [19] 87.8% | [20] 77.9%

COC(=O)c1cc(O)c2c(c1C(=O)OC)C[C@H]1[C@@H]3CC=C4C[C@@H](O)CC[C@]4(C)[C@H]3CC[C@]21C
active: [9] -56.1% | [14] 2.21% | [15] -60.6% | [17] -14.5% | [18] 8.9%
inactive: [1] 46% | [2] 70.6% | [3] 66% | [4] 20.4% | [5] 64.6% | [6] 18.6% | [7] 50% | [8] 38.5% | [10] 83.1% | [11] 79% | [12] 20% | [13] 28.3% | [16] 66.8% | [19] 14.3% | [20] 11.6%

C[C@@H]1C[C@H]2C(=O)O[C@@H](C)[C@H](NC(=O)[C@H](Cc3cc(F)cc(F)c3)NC(=O)Nc3ccc(C4CC4)cc3F)C(=O)N3CCC[C@H]3C(=O)N3CCCC[C@H]3C(=O)N[C@@H](C)C(=O)N2C1
active: [6] 3.54% | [10] -33.2% | [14] -14.4% | [15] -1.09% | [17] -1.67% | [19] 6.5%
inactive: [1] 28.7% | [2] 19.8% | [3] 45.4% | [4] 27.8% | [5] 13.6% | [7] 19.4% | [8] 18.3% | [9] 20% | [11] 21.8% | [12] 17.5% | [13] 18.5% | [16] 22.5% | [18] 24.7% | [20] 10.7%

COc1ccc(CC(C#N)c2ccc(Cl)cc2)cc1 (stereo not given)
inactive: [1] 77.2% | [2] 87.5% | [3] 93.9% | [4] 74.3% | [5] 83.7% | [6] 83.8% | [7] 78.1% | [8] 79.1% | [9] 87% | [10] 94% | [11] 77.3% | [12] 41.6% | [13] 89.3% | [14] 79.7% | [15] 92.1% | [16] 78% | [17] 78.9% | [18] 85.1% | [19] 91.7% | [20] 73.3%

CC(C)=CCC[C@](C)(O)[C@H]1CC[C@]2(C)[C@@H]1CC[C@@H]1[C@@]3(C)CC[C@H](OC(=O)CCC(=O)O)C(C)(C)[C@@H]3CC[C@]12C
inactive: [1] 16.9% [100 µM] | [2] 27.4% [100 µM] | [3] 27.4% [100 µM] | [6] 13.3% [100 µM] | [8] 19.5% [100 µM] | [9] 23% [100 µM] | [10] 12.9% [100 µM] | [11] 40.8% [100 µM] | [12] 24.2% [100 µM] | [13] 10.5% [100 µM] | [14] 13.5% [100 µM] | [15] 37.8% [100 µM] | [16] 52% [100 µM] | [18] 31% [100 µM] | [19] 28.3% [100 µM] | [20] 30.2% [100 µM]
active: [4] -5.43% [100 µM] | [5] 4.47% [100 µM] | [7] 9.19% [100 µM] | [17] 4.05% [100 µM]

Cc1cccc(C[C@H](NC(=O)Nc2ccc(C)cc2F)C(=O)N[C@@H]2C(=O)N3C[C@H](O)C[C@H]3C(=O)N3CCN(C)C[C@H]3C(=O)N[C@@H](C)C(=O)N3C[C@H](C)C[C@H]3C(=O)O[C@H]2C)c1
inactive: [1] 38.1% | [2] 53.9% | [3] 73.3% | [4] 57.9% | [5] 42.5% | [6] 38.9% | [7] 38% | [8] 43.5% | [9] 84.2% | [10] 12.4% | [11] 38.4% | [12] 23.1% | [13] 39.9% | [14] 18.7% | [15] 79.1% | [16] 31.6% | [17] 45% | [18] 50.7% | [19] 27.3% | [20] 79.9%

C=C(C)[C@@H]1CC[C@]2(C(N)=O)CC[C@]3(C)[C@H](CC[C@@H]4[C@@]5(C)CC[C@H](O)C(C)(C)[C@@H]5CC[C@]43C)[C@@H]12
active: [1] -27.1% [100 µM] | [2] -50.5% [100 µM] | [3] -58.9% [100 µM] | [4] -72.2% [100 µM] | [5] -37.5% [100 µM] | [6] -62.8% [100 µM] | [7] -53.8% [100 µM] | [8] -69.3% [100 µM] | [9] -72.2% [100 µM] | [10] -66.2% [100 µM] | [11] -33% [100 µM] | [12] 4.57% [100 µM] | [13] -57.1% [100 µM] | [14] -28.4% [100 µM] | [15] -49.3% [100 µM] | [16] 4.41% [100 µM] | [17] -57.7% [100 µM] | [18] -70.5% [100 µM] | [19] -6.08% [100 µM] | [20] 8.8% [100 µM]

O=C(Nc1ccc(F)cc1)c1ccccc1
inactive: [1] 108% | [2] 104% | [3] 103% | [4] 109% | [5] 105% | [6] 119% | [7] 101% | [8] 99.6% | [9] 100% | [10] 113% | [11] 104% | [12] 103% | [13] 98.8% | [14] 105% | [15] 116% | [16] 105% | [17] 93.4% | [18] 99.3% | [19] 107% | [20] 106%
